HSF1 activator: HSF-1 activators, primary screen, NIH3T3-HGL cells, MG132 stress, luminescence, single point. NIH3T3-HGL HSF-1 luciferase reporter, 8 h; 100% = twice DMSO control signal. activation, % at 9 µM. actives 1.7% (n = 300,000). AID 504408, 2011;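 active means mean replicate activation of at least 50% with a set share of replicates each reaching 50%; inconclusive means only one of those two conditions met; inactive means mean below 50% and too few replicates reaching it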
MITF act: activators of MITF-driven TRPM1 promoter reporter, primary screen, cell-based, SK-MEL-5, luciferase, single point; SK-MEL-5 TRPM1-promoter luciferase, 24 h; % of positive control, neutral wells = 0; activation, % at 12.5 µM; actives 0.75% (n = 300,000); AID 588334, 2011;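 active means mean activation of at least 80% with every replicate also reaching 80%; inconclusive means mean reaches 80% but some replicate falls short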
Wnt bcat act: Wnt/beta-catenin pathway activators, primary screen, cell-based, plate reader, single point | actives 1.2% (n = 300,000) | activation, % at 9.35 µM | Wnt/beta-catenin reporter cell assay, activator | AID 743398, 2014; in the data active means activation above about 30%, passing the limit was not always enough; inconclusive means no clear call, values can overlap the other calls
HSF1 inhib: HSF1 inhibitors in luciferase reporter cells, primary screen, cell-based, NIH3T3, luminescence; NIH3T3-HGL HSE-luciferase, MG132-induced, luminescence 8 h; hits give low values; actives 0.77% (n = 300,000); activity change, negative = inhibition, % at 7.5 µM (by protocol);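 active means more than half of replicate wells show activity change below -50%, luminescence cut by over half; inconclusive means some wells, but at most half, below -50%; inactive means no replicate well below -50%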;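 further: luciferase reports HSF-1 transcriptional activity via heat shock element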
esBAF inh: Bmi1 luciferase reporter increase in mESCs, primary screen, esBAF inhibitor project, mouse ES cells, Bmi1 luciferase knock-in, single point | 24 h; 100% = twice the neutral-well signal | reporter increase, % at 12.5 µM | actives 2% (n = 350,000); in the data active means activation above about 40%; inconclusive means no clear call, values can overlap the other calls;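 further: a rise in the Bmi1 reporter signal indicates esBAF inhibition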
Ring1 derepress: Ring1 mRNA increase in mouse ESCs, confirmation, esBAF inhibitor project, cell-based, mouse ESC, RT-qPCR, cherry-pick | mouse ESC E14, Ring1 mRNA RT-qPCR fold change | shares compounds with esBAF inh | 550 tested, under 10 active | fold change at 33 µM;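 active means Ring1 gene expression raised more than 2-fold over untreated cells in both replicates at either tested dose; inconclusive means only one replicate above 2-fold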;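 further: Ring1 transcript normalised to actin housekeeping signal by TaqMan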
Fgf4 repress: Fgf4 mRNA decrease in mouse ESCs, confirmation, esBAF inhibitor project, cell-based, mouse ESC, RT-qPCR, cherry-pick | Fgf4 expression fold change at 33 µM | mouse ESC E14, Fgf4 mRNA qPCR fold change; hits give low values | actives 4% (n = 550) | shares compounds with esBAF inh | AID 743177, 2013;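 active means Fgf4 expression under 0.8 fold of control in both repeat measurements at one or both tested doses; inconclusive means under 0.8 fold in just a single repeat measurement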;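 further: Fgf4 transcript normalised to actin in duplex TaqMan qPCR; cells exposed to compound for 24 h before lysis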
esBAF Bmi1 qPCR: esBAF inhibition via Bmi1 de-repression, confirmation, cell-based, RT-qPCR, mouse ESC, single point, cherry-pick. shares compounds with esBAF inh. mouse ESE14 ES cells, Bmi1 mRNA qPCR fold; hits give high values. fold change at 33 µM. 550 tested, under 10 active. AID 743180, 2013;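 active means Bmi1 expression fold change above 6 at either tested concentration, seen in replicate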;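 further: higher fold means more Bmi1 de-repression and stronger esBAF inhibition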
A549 tox SP: A549 cell cytotoxicity, cytotoxicity control, plate reader, single point, cherry-pick; cell viability change % (negative = cytotoxic), % at 25 µM, hits read low; 550 tested, under 10 active; shares compounds with esBAF inh; AID 743188, 2013; call rule not given here
HepG2 tox SP: HepG2 cell cytotoxicity, cytotoxicity control, plate reader, single point, cherry-pick; shares compounds with esBAF inh; activity change, negative = inhibition, % at 25 µM; hits give low values; actives 4% (n = 550); AID 743189, 2013; in the data active means activity change below about -50%
HEK293 tox SP: HEK293 cell cytotoxicity, cytotoxicity control, plate reader, single point, cherry-pick. activity change, negative = inhibition, % at 25 µM, hits read low. actives 3% (n = 550). shares compounds with esBAF inh; in the data active means activity change below about -38%, passing the limit was not always enough
Numbers stand for hits; i = inactive; ? = inconclusive; nt = no result shown. Most compounds without a hit are left out; they make up all but 3.9% or so of the library.

SMILES	HSF1 activator	MITF act	Wnt bcat act	HSF1 inhib	esBAF inh	Ring1 derepress	Fgf4 repress	esBAF Bmi1 qPCR	A549 tox SP	HepG2 tox SP	HEK293 tox SP
CCC(=O)Nc1cccc(-c2nnc(-c3ccccc3)o2)c1	i	100	i	i	74	i	i	i	i	i	i
C[C@@H]1CN([C@@H](C)CO)C(=O)c2cccc(NC(=O)c3nc4ccccc4s3)c2O[C@@H]1CN(C)CC1CCCCC1	nt	nt	nt	nt	i	nt	nt	nt	nt	nt	nt
CC(=O)c1c(C)nc(-c2ccccc2)nc1NC(=O)C(C)C	i	i	nt	i	i	nt	nt	nt	nt	nt	nt
O=c1c2ccccc2sc2ccccc12	nt	i	i	nt	57	i	i	i	i	i	i
C[C@@H]1CN([C@@H](C)CO)C(=O)c2cc(/C=C/c3ccccc3)cnc2O[C@H]1CN(C)C(=O)Cc1ccccn1	nt	nt	nt	nt	i	nt	nt	nt	nt	nt	nt
Cc1ccc(S(=O)(=O)N(C)C[C@@H]2Oc3ccc(NS(=O)(=O)c4ccccc4)cc3CC(=O)N([C@@H](C)CO)C[C@@H]2C)cc1	nt	nt	nt	nt	i	nt	nt	nt	nt	nt	nt
Nc1ccccc1/C=C/c1ccccc1N	nt	i	i	nt	112	i	i	i	i	i	i
N#C/C(=C\c1ccc(O)c(Br)c1)C(=O)NCc1ccccc1	i	i	i	i	i	nt	nt	nt	nt	nt	nt
CN1C(=O)c2cc(NC(=O)Cc3cccs3)ccc2OC[C@H]2O[C@@H](CC(=O)NCC3CC3)CC[C@@H]21	nt	nt	nt	nt	i	nt	nt	nt	nt	nt	nt
Cn1c(/C(C#N)=C(\O)c2ccc(Cl)s2)nc2ccccc21	i	i	30	i	70	i	?	i	i	i	i
COc1ccc(S(=O)(=O)N(C)C[C@@H]2OCCCC[C@@H](C)Oc3ccc(NS(=O)(=O)c4ccc(F)cc4)cc3C(=O)N([C@@H](C)CO)C[C@@H]2C)cc1	nt	nt	nt	nt	i	nt	nt	nt	nt	nt	nt
O=C(CCCCCCCC(=O)c1ccccc1)c1ccccc1	i	i	i	i	i	nt	nt	nt	nt	nt	nt
O=C1Nc2ccccc2N=C(c2ccc3c(c2)OCO3)C1N(C(=O)c1ccc2ccccc2c1)C1CC1 (configuration not stated)	nt	nt	i	nt	105	i	i	i	i	i	i
Nc1nc(SCc2ccccc2)sc1C(=O)N1CCCCC1	nt	nt	43	nt	60	i	i	i	i	i	i
COc1ccc(Cc2nc3ccc(C(=O)NCCCSC)cc3o2)cc1OC	i	nt	i	i	77	i	i	i	i	i	i
COc1ccc2c(=O)c3ccccc3oc2c1	i	104.3	i	i	58.0	i	i	i	i	i	i
O=C(Cc1ccccc1)Nc1ccc2c(c1)OC1(CCCC1)O2	nt	109.9	47.7	nt	74.5	i	i	i	i	i	i
COc1cc(/C=C2/C(=N)N3N=C(CC(=O)N4CCOCC4)SC3=NC2=O)ccc1OCc1ccc(F)cc1	i	i	i	i	48.0	i	i	i	i	i	i
CCc1ccc(N2C(=O)CN(Cc3ccccc3)C2=S)cc1	i	i	i	i	i	nt	nt	nt	nt	nt	nt
c1ccc(Oc2cc(-c3ccccc3)ncn2)cc1	i	nt	nt	i	77.2	i	?	i	i	i	i
Cn1c2nc3ccccc3c-2nc2ccccc21	nt	nt	39	nt	54	i	i	6.4	i	i	i
COc1ccccc1C(=O)Nc1ccc2c(c1)C(=O)N(C)[C@H]1CC[C@@H](CC(=O)NCCc3ccncc3)O[C@H]1CO2	nt	nt	nt	nt	i	nt	nt	nt	nt	nt	nt
COC(=O)C1CCc2c(ccc3c2CCCC3)C1=O (configuration not stated)	nt	100.8	i	nt	59.9	i	i	i	i	i	i

Source: PubChem BioAssay (Broad Institute)
